Test results: PMC7819943, “Rice protein-binding microarrays: a tool to detect cis-acting elements near promoter regions in rice”
Whole data set: some 68,000 sequences, median “fluorescence intensity (a.u.)” near 9,100, cut for the highest 2% near 16,000. The sample holds the highest values, similar sequences and a random draw of the others, so the mix is not that of the screen.

molecular target: OsWRKY34 (Oryza sativa, UniProt Q0JBA9 1-250); test: protein-binding microarray (RPBM); PBS, 2% BSA, 51.3 ng/ul salmon testes DNA, 50 uM zinc acetate, 200 nM TF, 25 C, 1 h; high values mean tight binding; details: protein: recombinant; tags: N-terminal polyhistidine and DsRed monomer fusion (pET32a); label: CyDye5-dUTP incorporated in the synthesized complementary strand; 3' TTTTT single-stranded linker to array surface; dsDNA, one strand shown
Sequence (Q0JBA9 entry or part of it): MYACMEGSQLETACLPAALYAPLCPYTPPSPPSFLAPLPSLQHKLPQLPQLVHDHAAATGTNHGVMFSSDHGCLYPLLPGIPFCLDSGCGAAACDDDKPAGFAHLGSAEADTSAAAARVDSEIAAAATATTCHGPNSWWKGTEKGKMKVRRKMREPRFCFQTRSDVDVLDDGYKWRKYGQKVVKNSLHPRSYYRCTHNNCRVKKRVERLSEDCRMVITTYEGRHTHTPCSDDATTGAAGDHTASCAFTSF
Method in brief: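 Ni–NTA purification followed expression in E. coli BL21-CodonPlus of transcription factors fused N-terminally to a polyhistidine tag and DsRed. At 200 nM in PBS with 2% BSA, salmon testes DNA and 50 µM zinc acetate, the protein was incubated for 1 h at 25 °C with a custom Agilent array that had been primer-extended with Cy5-dUTP and blocked with 2% BSA. After washing, the array was read on an Axon 4000B scanner. The binding signal is per-feature fluorescence intensity in arbitrary units.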

Sequence	binding signal
AACTATTTTTTTATGGGTTTGTTGTGTAGATCATGTAGCACGGAGTCACCTAGTGCAG	11100 fluorescence intensity (a.u.)
CTACTGCTTTCTTTCTTTCTCTATTGCAGTCTACCTCCTACGGAGTCACCTAGTGCAG	11400 fluorescence intensity (a.u.)
AGTATAACTTTTTTTTTGTCACTCTGTTATCTCACATCTGCGGAGTCACCTAGTGCAG	8760 fluorescence intensity (a.u.)
TTCCTCCGTCTGCGTGCCGGCTTCTGTCTTCCTCCGCGCGCGGAGTCACCTAGTGCAG	17300 fluorescence intensity (a.u.)
TCTCTTCCTTGCTGTGGTGGCGGCGGGCGGGAGGGCGGCGCGGAGTCACCTAGTGCAG	35000 fluorescence intensity (a.u.)
ACCTTTCCTTTCATCTCTTCCGCTGGTTTTGTGGGATATTCGGAGTCACCTAGTGCAG	12800 fluorescence intensity (a.u.)
CCGCTGTTATTCCCTTTGTTGTTTTTTCTCAAGTAAATTTCGGAGTCACCTAGTGCAG	13200 fluorescence intensity (a.u.)
GTTTTTTTTTTTTGGCGCAGGGAGTGGTGGCGTGGTGTGTCGGAGTCACCTAGTGCAG	8170 fluorescence intensity (a.u.)
GCTCGGTGTGGCGATCTCACAGCCGCATATCGCATTTCACCGGAGTCACCTAGTGCAG	8680 fluorescence intensity (a.u.)
GCATCCTAACATCCCGCCGAAGGACCTTTTCAACCTCATCCGGAGTCACCTAGTGCAG	8300 fluorescence intensity (a.u.)
CGTTGACTTTTTCTTACATGTTTGACCATTCGTCTTATTTCGGAGTCACCTAGTGCAG	35300 fluorescence intensity (a.u.)
TTCAAATCTCATCCGAATTTTTTGTTTTTTATTTTTTTTTCGGAGTCACCTAGTGCAG	8280 fluorescence intensity (a.u.)
CGAGGAGCGGGGTGGGGTCGGAGGCGGGGAGGGAGGACGCCGGAGTCACCTAGTGCAG	16100 fluorescence intensity (a.u.)
GTGGGCCCCGCCCGTGTGATCGTGTCTCTGTTTCGTTTTCCGGAGTCACCTAGTGCAG	12100 fluorescence intensity (a.u.)
GTCAGGTGGCGGCGGCGGCGGTGGTGGCGGTGGAGGTGGACGGAGTCACCTAGTGCAG	14400 fluorescence intensity (a.u.)
TTCTACAGGAGTATCATCATCTTTGTGTTCTGGCTCCTGTCGGAGTCACCTAGTGCAG	9040 fluorescence intensity (a.u.)
GTTAGCTTCTACATTTCTCGTTTCTGCTGAAAATAGTGGACGGAGTCACCTAGTGCAG	9540 fluorescence intensity (a.u.)
TTGACACTGTTGACTTTTTAATATATGTTTGACTGTTCGTCGGAGTCACCTAGTGCAG	20400 fluorescence intensity (a.u.)
CGCCACCACTGCTGCCATCGTCAACATCCTATATGATTTTCGGAGTCACCTAGTGCAG	13400 fluorescence intensity (a.u.)
ATTTTTTCACGTTCGGACCTATGGTTTTTTTGCCACTTTGCGGAGTCACCTAGTGCAG	8520 fluorescence intensity (a.u.)
CTATTTTGGCCACTCGGGAGATGGTGTTGTTTCTGAATTTCGGAGTCACCTAGTGCAG	8180 fluorescence intensity (a.u.)
ATCTCCGGCGTTTTTCAACCGTATGGCAATGATCATCCTTCGGAGTCACCTAGTGCAG	11100 fluorescence intensity (a.u.)
CTCCTCCCAACTTTCCCCTTTGCTACAGTAGCTCCTTCTTCGGAGTCACCTAGTGCAG	8100 fluorescence intensity (a.u.)

Sequence	binding signal
AGCCATCTTAAGTTAGGAACAGTTTCTTTTTTTAGAACTACGGAGTCACCTAGTGCAG	8290 fluorescence intensity (a.u.)
TTTATGTAATGCCTTAAGATCACACATTGACTTATTTTTGCGGAGTCACCTAGTGCAG	8050 fluorescence intensity (a.u.)
GGGGCGGAGATCTGGGAGGAGGAGGAGGAGGTGGTGGTGGCGGAGTCACCTAGTGCAG	14500 fluorescence intensity (a.u.)
CATTTCTTATTTTGTTTTTGGGCTTTGATGTTTGGTTTCTCGGAGTCACCTAGTGCAG	8740 fluorescence intensity (a.u.)
GATCTCCATCTCCATCTCTCTCTCTCTCTCGAGCAGAGCACGGAGTCACCTAGTGCAG	8360 fluorescence intensity (a.u.)
GCTACATCAGCGGCGGAGGTGGAGGTGGAGGGGTAAGGTGCGGAGTCACCTAGTGCAG	11600 fluorescence intensity (a.u.)
GCCAGACCGCCACCGTCCGTTTCCACAACCGTGCCAGTGCCGGAGTCACCTAGTGCAG	10700 fluorescence intensity (a.u.)
AAGACACAGCTTCAACACGTAACCTATGCACTACACACTACGGAGTCACCTAGTGCAG	11700 fluorescence intensity (a.u.)
CCTCCTTGTTGCGGTCGTCTTTCGCTCTATCTTCCTTGTCCGGAGTCACCTAGTGCAG	11100 fluorescence intensity (a.u.)
TTCGTGGATGGGGTGGGCTCTTTCTCACTGTTATATTGTCCGGAGTCACCTAGTGCAG	27500 fluorescence intensity (a.u.)
GCTGTGTGTACATATTACTAGTACTACTTAATACGTGCTTCGGAGTCACCTAGTGCAG	11200 fluorescence intensity (a.u.)
TCCTTTGACTTTTTAACCAGCTGTCTACTAGTAGTACTACCGGAGTCACCTAGTGCAG	17800 fluorescence intensity (a.u.)
GAATTCTTGTGTTCCAAGCATTTCGATTTGCTCCTCTCTTCGGAGTCACCTAGTGCAG	9020 fluorescence intensity (a.u.)
TGGCTCTCTCGCTCCTATGTGGCTATGTCTGTCTACCTAACGGAGTCACCTAGTGCAG	10800 fluorescence intensity (a.u.)
TTCGTTTCTGGCTTTTTCGTCGTGTTCCGATTTCAATCTCCGGAGTCACCTAGTGCAG	12700 fluorescence intensity (a.u.)
TTTTAGCACATGTTGACCGTTCGTCTTATTCAAAAAATTTCGGAGTCACCTAGTGCAG	9160 fluorescence intensity (a.u.)
ATCTGGTCTGCAGGTATTTTCTTTGTATTGTATATTTCTACGGAGTCACCTAGTGCAG	10000 fluorescence intensity (a.u.)
AATTGGGAAAATTGGAACCGTGCCACTCCATCATGTTTTCCGGAGTCACCTAGTGCAG	8210 fluorescence intensity (a.u.)
TCATATTGTACCTTCCACTTTTATTCTTTTAAAGCCTATACGGAGTCACCTAGTGCAG	9560 fluorescence intensity (a.u.)
TATTTGACGTCGTTGACTTTTTAAAACATGTTTGACCATTCGGAGTCACCTAGTGCAG	30200 fluorescence intensity (a.u.)
TGGTCTGGCAGTTTTTGAGACGGGGAGTTGACTCAGATATCGGAGTCACCTAGTGCAG	9260 fluorescence intensity (a.u.)
TAGAGGTGGGCGGTAGGGGCTATTTCTGCAATTTTTTGGTCGGAGTCACCTAGTGCAG	9680 fluorescence intensity (a.u.)
